Source: PubChem BioAssay (NCATS)
Where “and” joins values, the source holds several entries; their conditions need not be identical. Identical values can stand only once. Records with an inconclusive call do not appear. Calls of active or inactive are those of the source. Unless noted, the call rests on the fitted dose curve; in most records, active means well fitted curve in the direction sought with a large enough effect; inconclusive means small, poorly fitted or top-dose-only effect, or another doubt; inactive means no such curve, though single readings can be large; an effect the other way counts as inactive or inconclusive.

Experiments:
[1] = Cell Viability - Jurkat (AID 426;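 active means dose-dependent loss of cell ATP signal giving a full or clear fitted curve, ranked by lower potency value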;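 further: potency means the concentration at half of the fitted maximal effect; cells exposed to compound for 40 hours at 37 °C before ATP read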); details: qHTS
Outline: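 Luminescent ATP read-out (CellTiter-Glo, 20 min at room temperature) after 40 hr compound exposure at 37 °C of Jurkat E6-1 cells, 5000/well. Decreased ATP taken as cytotoxicity; AC50 from standard Hill equation.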

[2] = molecular target: Mitogen-activated protein kinase 10 (Mus musculus) (UniProt Q61831); assay: JNK3 AlphaScreen Assay (AID 530; active means well fitted curve in either direction with a large enough effect, not every such curve was filed as active;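 further: kinase came from lysate of stimulated human HepG2 cells; signal reports phosphorylation of biotinylated GST-cJun 1-79 at Ser73 with 10 µM ATP; on the % scale 0 is the no-effect control and ±100 the full control effect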); details: JNK3 lysate, c-Jun phosphorylation; series mostly up to 57.1 µM
Outline: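 Kinase buffer: 20 mM Tris-HCl pH 7.6, 10 mM MgCl2, 1 mM DTT, 0.1 mM Na3VO4, 0.01% Tween-20; ATP 10 uM. Substrate biotin-GST-cJun(1-79), enzyme from activated HepG2 lysates. Detection by Ser73 phospho-antibody AlphaScreen.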

[3] = Cell Viability - H-4-II-E (AID 543); details: H-4-II-E rat hepatoma viability; series mostly up to 92.2 µM;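 further: cells exposed to compound for 40 hours; on the % scale 0 is the no-effect control and ±100 the full control effect; nearly all actives have a fitted effect of over 35% in size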
Outline: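 qHTS, rat hepatoma H-4-II-E, 1500 cells/well; 40 hr compound exposure, 37 °C; CellTiter-Glo ATP luminescence after 20 min RT; AC50 by standard Hill fit.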

[4] = molecular target: Cytochrome P450 3A4 (Homo sapiens) (UniProt P08684); assay: qHTS Assay for Inhibitors and Substrates of Cytochrome P450 3A4 (AID 884); details: recombinant CYP3A4, Luciferin-PPXE luminescence; series mostly up to 57.1 µM; further: on the % scale 0 is the no-effect control and ±100 the full control effect; nearly all actives have a fitted effect of over 50% in size
Sequence of Cytochrome P450 3A4 (Homo sapiens) (P08684 whole entry, looked up): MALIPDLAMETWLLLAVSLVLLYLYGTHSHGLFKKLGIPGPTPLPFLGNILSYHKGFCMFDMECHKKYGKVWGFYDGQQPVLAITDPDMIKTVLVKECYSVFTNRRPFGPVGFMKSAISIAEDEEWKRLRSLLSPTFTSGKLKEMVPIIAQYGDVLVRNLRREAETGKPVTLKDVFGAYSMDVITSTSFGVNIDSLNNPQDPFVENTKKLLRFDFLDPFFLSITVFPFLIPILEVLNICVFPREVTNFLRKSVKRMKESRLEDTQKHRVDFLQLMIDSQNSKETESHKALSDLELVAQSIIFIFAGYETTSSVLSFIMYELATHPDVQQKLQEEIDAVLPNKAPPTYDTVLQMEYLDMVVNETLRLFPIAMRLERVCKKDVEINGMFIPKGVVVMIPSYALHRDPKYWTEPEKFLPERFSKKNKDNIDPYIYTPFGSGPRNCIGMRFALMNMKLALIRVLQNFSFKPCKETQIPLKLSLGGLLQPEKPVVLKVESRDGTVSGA
Outline: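 Luminescent readout of luciferin produced by CYP3A4 (20 nM) dealkylation of Luciferin-PPXE, 25 uM (its KM). NADPH-driven reaction ran 60 min at RT after 10 min compound preincubation; data scaled to 57 uM ketoconazole as 100% inhibition.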

[5] = Cell Viability - LYMP2-001 (AID 921); details: LYMP2-001 lymphoblastoid cell viability; series mostly up to 92.2 µM;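 further: 0% = DMSO only and full inhibition = tetraoctylammonium bromide control wells; nearly all actives have a fitted effect of over 70% in size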
Outline: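 Cellular ATP loss read by luciferase luminescence after 24 h compound exposure at 37 C in complete medium. LYMP2-001 lymphoblastoid cells, 2500/well; qHTS concentration-response data fitted with Hill equation for AC50.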

[6] = MultiTox-Fluor Cytotoxicity Assay - LYMP1-002 - Dead Cells (AID 960); details: LYMP1-002 lymphoblastoid cells, dead-cell protease fluorescence; series mostly up to 46.1 µM;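 further: 0% = DMSO and 100% = tetraoctylammonium bromide; nearly all actives have a fitted effect of over 60% in size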
Outline: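 Readout: fluorescence at 485/520 from cell-impermeant bis-AAF-R110 cleaved by proteases leaking from damaged cells. LYMP1-002 lymphoblastoid line, 16 hr compound treatment at 37 C, concentration-response in qHTS format; Hill-equation AC50 values.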

[7] = Cell Viability - LYMP2-024 (AID 988); details: LYMP2-024 lymphoblastoid cell viability; series mostly up to 92.2 µM;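 further: cells exposed to compound for 24 hr at 37 °C; plate controls were DMSO only for no effect and 92 µM tetraoctylammonium bromide for full effect; nearly all actives have a fitted effect of over 60% in size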
Outline: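 ATP-based luminescence (CellTiter-Glo, 30 min RT) after 24 h compound exposure at 37 C of 2500 lymphoblastoid cells/well; decrease in ATP taken as cytotoxicity. qHTS concentration-response fitted to standard Hill equation for AC50.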

[8] = molecular target: Estrogen receptor (Homo sapiens) (UniProt P03372); assay: qHTS assay for small molecule antagonists of estrogen receptor alpha signaling (AID 588513; active means well fitted curve in the direction sought with a large enough effect in the signal ratio, with a control signal flat, not every such curve was filed as active; the % refers to the signal ratio; further: on the % scale 0 is the no-effect control and ±100 the full control effect); details: ER-alpha-UAS-bla HEK293, beta-lactamase ratio, antagonist mode; series mostly up to 76.9 µM
Sequence of Estrogen receptor (Homo sapiens) (P03372 whole entry, looked up): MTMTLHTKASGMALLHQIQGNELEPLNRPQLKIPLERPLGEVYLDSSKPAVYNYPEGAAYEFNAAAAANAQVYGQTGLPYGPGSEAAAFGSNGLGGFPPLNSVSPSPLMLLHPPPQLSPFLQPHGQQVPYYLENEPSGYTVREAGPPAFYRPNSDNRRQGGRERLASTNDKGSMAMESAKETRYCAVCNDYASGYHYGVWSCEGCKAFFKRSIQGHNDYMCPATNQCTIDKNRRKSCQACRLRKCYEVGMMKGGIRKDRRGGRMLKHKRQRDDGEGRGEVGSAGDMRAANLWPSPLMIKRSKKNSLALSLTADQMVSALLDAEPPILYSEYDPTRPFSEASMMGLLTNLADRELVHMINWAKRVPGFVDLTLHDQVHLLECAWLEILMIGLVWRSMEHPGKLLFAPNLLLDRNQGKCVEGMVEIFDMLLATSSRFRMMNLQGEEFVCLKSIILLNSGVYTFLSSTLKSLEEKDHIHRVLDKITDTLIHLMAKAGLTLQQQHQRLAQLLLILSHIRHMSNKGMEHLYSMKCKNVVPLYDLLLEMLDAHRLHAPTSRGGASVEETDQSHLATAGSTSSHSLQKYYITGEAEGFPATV
Outline: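 Antagonist mode: inhibition of 0.5 nM 17-beta-estradiol-driven beta-lactamase reporter in HEK 293 ER-alpha-UAS-bla cells, 18 h at 37C, CCF4 readout after 2 h at RT. Normalised to estradiol and DMSO; titration fitted to Hill.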

[9] = molecular target: Glucocorticoid receptor (Homo sapiens) (UniProt P04150); assay: qHTS assay for small molecule agonists of glucocorticoid receptor signaling (AID 588532; active means well fitted curve in the direction sought with a large enough effect in the signal ratio, with a control signal flat; the % refers to the signal ratio;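 further: 100% = dexamethasone at 0.1 µM and 0% = DMSO only wells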); details: HeLa MMTV-bla, beta-lactamase ratio, agonist, 18 h; active compounds read high; percent of dexamethasone control, DMSO zero
Sequence of Glucocorticoid receptor (Homo sapiens) (P04150 whole entry, looked up): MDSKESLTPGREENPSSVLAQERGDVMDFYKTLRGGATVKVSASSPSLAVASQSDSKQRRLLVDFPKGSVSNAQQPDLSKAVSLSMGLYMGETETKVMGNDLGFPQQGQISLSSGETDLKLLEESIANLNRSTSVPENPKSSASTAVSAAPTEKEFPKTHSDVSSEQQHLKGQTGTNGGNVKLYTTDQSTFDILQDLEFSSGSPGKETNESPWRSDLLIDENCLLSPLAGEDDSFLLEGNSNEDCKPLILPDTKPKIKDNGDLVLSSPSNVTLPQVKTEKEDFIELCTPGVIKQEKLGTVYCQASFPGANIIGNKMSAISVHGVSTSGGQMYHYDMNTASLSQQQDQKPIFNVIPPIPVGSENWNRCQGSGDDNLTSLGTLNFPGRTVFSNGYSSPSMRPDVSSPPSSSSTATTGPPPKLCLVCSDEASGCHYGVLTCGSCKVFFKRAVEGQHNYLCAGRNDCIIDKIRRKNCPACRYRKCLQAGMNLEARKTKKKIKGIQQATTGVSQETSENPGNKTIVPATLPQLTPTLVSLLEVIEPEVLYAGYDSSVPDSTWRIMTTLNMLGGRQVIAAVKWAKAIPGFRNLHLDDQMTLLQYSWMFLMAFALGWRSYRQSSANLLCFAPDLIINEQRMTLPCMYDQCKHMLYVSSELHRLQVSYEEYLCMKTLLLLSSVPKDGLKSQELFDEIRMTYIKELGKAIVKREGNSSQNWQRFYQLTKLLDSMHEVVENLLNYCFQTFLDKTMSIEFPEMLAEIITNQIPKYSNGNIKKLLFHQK
Outline: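 Agonist-mode qHTS: GRE-driven beta-lactamase in HeLa cells exposed 18 h to titrated compounds (up to 92 uM), then CCF4 ratio read after 2 h at RT; Hill-fitted EC50, efficacy relative to 0.1 uM dexamethasone.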

[10] = molecular target: Thyroid hormone receptor beta (Homo sapiens) (UniProt P10828); assay: qHTS assay for small molecule agonists of thyroid hormone receptor beta signaling (AID 588545; calls by dose curve;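 further: 0% = DMSO only and 100% = 10 nM T3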); details: TR-UAS-bla GripTite HEK 293, beta-lactamase ratio, agonist mode, 18 h, percent of T3 response, DMSO as zero; series mostly up to 76.7 µM
Sequence of Thyroid hormone receptor beta (Homo sapiens) (P10828 whole entry, looked up): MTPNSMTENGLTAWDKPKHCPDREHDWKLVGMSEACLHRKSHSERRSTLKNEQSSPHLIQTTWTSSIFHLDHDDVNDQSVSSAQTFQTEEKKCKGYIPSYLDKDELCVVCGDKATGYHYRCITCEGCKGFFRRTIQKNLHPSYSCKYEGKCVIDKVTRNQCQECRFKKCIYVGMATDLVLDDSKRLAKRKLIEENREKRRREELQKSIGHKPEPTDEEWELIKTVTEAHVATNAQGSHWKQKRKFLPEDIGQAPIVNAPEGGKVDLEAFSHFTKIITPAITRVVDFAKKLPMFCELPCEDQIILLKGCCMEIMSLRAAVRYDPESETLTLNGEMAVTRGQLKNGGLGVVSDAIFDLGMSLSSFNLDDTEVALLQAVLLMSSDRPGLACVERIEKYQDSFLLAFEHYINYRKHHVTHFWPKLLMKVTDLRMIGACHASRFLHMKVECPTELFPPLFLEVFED
Outline: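 Efficacy and EC50 values derive from Hill fits of qHTS titration data, normalized to 10 nM T3 and DMSO-only wells. HEK 293 reporter cells were stimulated for 18 hrs at 37 C, with beta-lactamase activity measured by CCF4 fluorescence.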

[11] = molecular target: Thyroid hormone receptor beta (Homo sapiens) (UniProt P10828); assay: qHTS assay for small molecule antagonists of thyroid hormone receptor beta signaling (AID 588547; active means well fitted inhibition curve with a large enough effect in the signal ratio, with a control signal flat, not every such curve was filed as active; the % refers to the signal ratio;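 further: cells stimulated with 0.4 nM T3 agonist during compound exposure; on the % scale 0 is the no-effect control and ±100 the full control effect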); details: TR-UAS-bla HEK293, beta-lactamase ratio, antagonist mode, 18 h
Outline: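 Inhibition of T3-driven (0.4nM final) beta-lactamase reporter activity was measured over 0.59 nM to 92 uM compound after 18 h at 37 C. The cells were GripTite HEK293 TR-UAS-bla in charcoal/dextran-stripped serum, with CCF4 ratio read-out and IC50 from Hill fits.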

[12] = qHTS assay for small molecule agonists of the antioxidant response element (ARE) signaling pathway (AID 651741; active means well fitted activation curve with a large enough effect in the signal ratio; the % refers to the signal ratio; further: % of control where 0% means no effect); details: HepG2 ARE-bla reporter, beta-lactamase FRET ratio, 16 h; series mostly up to 96 µM
Outline: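 Agonist activity is measured as ARE-driven beta-lactamase expression in a stable HepG2 reporter line, using 16 h compound treatment at 37 C and a FRET substrate fluorescence readout after 2 h.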

[13] = molecular target: Tumor necrosis factor (Homo sapiens) (UniProt P01375); assay: qHTS assay to identify small molecules that stimulate Tumor Necrosis Factor-alpha (TNF-alpha) secretion (AID 651757; active means well fitted curve in the direction sought with a large enough effect in the signal ratio; the % refers to the signal ratio; further: 0% is about no effect); details: Human cells, HTRF 665/615 ratio; series mostly up to 92.2 µM
Sequence of Tumor necrosis factor (Homo sapiens) (P01375 whole entry, looked up): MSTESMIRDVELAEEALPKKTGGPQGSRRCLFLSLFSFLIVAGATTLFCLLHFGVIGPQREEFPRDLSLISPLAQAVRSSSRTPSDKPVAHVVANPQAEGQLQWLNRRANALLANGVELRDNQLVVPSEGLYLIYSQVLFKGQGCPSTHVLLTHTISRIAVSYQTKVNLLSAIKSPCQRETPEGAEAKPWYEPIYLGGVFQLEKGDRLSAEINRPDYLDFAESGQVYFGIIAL
Outline: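 THP-1 cells, 3000/well; compound 17 hrs, 37 C; add cryptate/XL665 anti-TNF-alpha antibody pair; 3 hr RT; TR-FRET (HTRF) read of secreted TNF-alpha. Quantitative HTS format.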

[14] = qHTS assay for small molecule antagonists of the retinoid-related orphan receptor gamma (ROR-gamma) signaling pathway - cell viability counter screen (AID 720652; active means well fitted curve in the direction sought with a large enough effect in the repeat runs; an effect the other way counts as inactive or inconclusive;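 further: CHO reporter cells with doxycycline-induced ROR-gamma expression; compound exposure lasted 16 hr before ATP read; on the % scale 0 is the no-effect control and ±100 the full control effect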); details: RORgamma reporter cell line viability counter screen; series mostly up to 92.2 µM
Outline: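 CHO RORE-LUC/TET-ROR line, 1,000 cells/well, 37 C 5% CO2 5 hr; cpd or DMSO + doxycycline induction, 16 hr. CellTiter-Glo, 30 min RT, luminescence = ATP content.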

[15] = molecular target: Nuclear receptor subfamily 1 group I member 2 (Rattus norvegicus) (UniProt Q9R1A7); assay: qHTS assay for small molecule activators of the rat pregnane X receptor (rPXR) signaling pathway (AID 651751; call rule not given here; further: 0% is about no effect); details: rPXR reporter cells, luciferase (One-Glo), 24 h
Sequence of Nuclear receptor subfamily 1 group I member 2 (Rattus norvegicus) (Q9R1A7 whole entry, looked up): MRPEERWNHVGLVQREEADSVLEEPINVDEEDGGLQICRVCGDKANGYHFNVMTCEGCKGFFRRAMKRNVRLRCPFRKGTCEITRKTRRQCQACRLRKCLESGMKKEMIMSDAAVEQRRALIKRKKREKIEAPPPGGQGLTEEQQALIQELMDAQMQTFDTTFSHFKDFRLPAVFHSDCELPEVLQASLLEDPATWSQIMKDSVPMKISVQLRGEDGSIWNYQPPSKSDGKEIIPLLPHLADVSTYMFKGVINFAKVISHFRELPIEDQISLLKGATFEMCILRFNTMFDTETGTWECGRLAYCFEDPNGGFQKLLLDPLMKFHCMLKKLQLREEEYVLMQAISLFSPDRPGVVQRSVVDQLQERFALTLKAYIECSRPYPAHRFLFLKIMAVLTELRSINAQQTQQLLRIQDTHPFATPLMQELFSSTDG

[16] = qHTS assay for small molecule activators of the human pregnane X receptor (PXR) signaling pathway (AID 720659; call rule not given here; further: 0% is about no effect); details: DPX-2 HepG2 CYP3A4-luciferase, 24 h; series mostly up to 92.3 µM
[17] = molecular target: Bile acid receptor (Homo sapiens) (UniProt Q96RI1); assay: qHTS assay for small molecule agonists of farnesoid X receptor signaling (AID 588527; calls by dose curve;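 further: 0% = vehicle basal and 100% = reference agonist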); details: HEK293T FXR-UAS-bla, beta-lactamase ratio, 16 h; active compounds read high
Sequence of Bile acid receptor (Homo sapiens) (Q96RI1 whole entry, looked up): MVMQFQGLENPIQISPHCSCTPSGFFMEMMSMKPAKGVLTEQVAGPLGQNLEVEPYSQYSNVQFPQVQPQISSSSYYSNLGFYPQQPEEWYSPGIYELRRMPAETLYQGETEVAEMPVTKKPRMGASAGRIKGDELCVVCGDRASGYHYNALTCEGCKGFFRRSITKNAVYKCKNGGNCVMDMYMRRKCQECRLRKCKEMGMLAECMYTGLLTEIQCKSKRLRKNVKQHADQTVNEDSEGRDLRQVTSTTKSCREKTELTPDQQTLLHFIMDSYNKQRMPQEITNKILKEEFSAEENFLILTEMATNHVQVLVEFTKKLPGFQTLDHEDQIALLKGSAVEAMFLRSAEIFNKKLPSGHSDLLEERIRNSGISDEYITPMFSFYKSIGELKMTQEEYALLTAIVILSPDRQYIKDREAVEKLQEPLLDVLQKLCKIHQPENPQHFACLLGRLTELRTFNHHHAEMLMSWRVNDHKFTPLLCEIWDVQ
Outline: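 Read-out: beta-lactamase reporter fluorescence with CCF4 substrate in GeneBLAzer FXR-UAS-bla HEK293T cells, after 16 h compound exposure at 37 C. Response scaled between DMSO basal (0%) and chenodeoxycholic acid at 100 uM (100%).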

[18] = molecular target: Glucocorticoid receptor (Homo sapiens) (UniProt P04150); assay: qHTS assay for small molecule antagonists of glucocorticoid receptor signaling (AID 588533; active means well fitted inhibition curve with a large enough effect in the signal ratio, with a control signal flat, not every such curve was filed as active; the % refers to the signal ratio); details: HeLa MMTV-bla, GRE beta-lactamase ratio, antagonist mode, 18 h; series mostly up to 76.8 µM
Outline: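 Antagonist-mode qHTS: compound titrations added to GRE-bla HeLa cells, then dexamethasone 2 nM final; 18 h, 37 C. CCF4 FRET fluorescence normalized to dexamethasone and DMSO; IC50 from Hill fit.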

[19] = molecular target: Vitamin D3 receptor (Homo sapiens) (UniProt P11473); assay: qHTS assay for small molecule antagonists of vitamin D receptor signaling (AID 588541; calls by dose curve); details: HEK293T VDR-UAS-bla, beta-lactamase ratio, antagonist mode; series mostly up to 76.7 µM
Sequence of Vitamin D3 receptor (Homo sapiens) (P11473 whole entry, looked up): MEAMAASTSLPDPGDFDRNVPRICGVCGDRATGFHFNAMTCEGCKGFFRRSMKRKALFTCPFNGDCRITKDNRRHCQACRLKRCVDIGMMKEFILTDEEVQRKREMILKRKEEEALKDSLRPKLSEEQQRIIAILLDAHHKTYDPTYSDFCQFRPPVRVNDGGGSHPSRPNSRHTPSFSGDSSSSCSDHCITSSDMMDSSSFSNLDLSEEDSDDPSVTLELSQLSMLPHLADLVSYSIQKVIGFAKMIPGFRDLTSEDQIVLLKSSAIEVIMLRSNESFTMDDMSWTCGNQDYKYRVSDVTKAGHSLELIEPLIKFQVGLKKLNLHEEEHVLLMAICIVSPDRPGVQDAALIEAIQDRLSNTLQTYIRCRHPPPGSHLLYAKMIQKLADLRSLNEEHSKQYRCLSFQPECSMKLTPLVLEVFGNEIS
Outline: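 Antagonist-mode beta-lactamase reporter assay: HEK293T VDR-UAS-bla cells were exposed to titrated compound alongside 1-alpha,25-dihydroxyvitamin D3 at 3 nM final for 16 h. Values were normalized to the 50 nM agonist control and DMSO basal, with IC50 and efficacy from Hill equation fits.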

[20] = molecular target: Vitamin D3 receptor (Homo sapiens) (UniProt P11473); assay: qHTS assay for small molecule agonists of vitamin D receptor signaling (AID 588543; calls by dose curve;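 further: 0% = DMSO basal and 100% = reference agonist control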); details: HEK293T VDR-UAS-bla, beta-lactamase ratio, 16 h; series mostly up to 76.8 µM
Outline: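 Agonist-mode beta-lactamase reporter: HEK293T VDR-UAS-bla cells in charcoal-stripped 2% FBS, compound series 16 h 37 C, CCF4 2 h RT. EC50 from Hill fit, scaled against DMSO and 50 nM calcitriol control.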

C=C(Cl)Cl
inactive: Potency [1] > 92 µM | outcome [2] | Potency [3] | Potency [4] | Potency [5] | Potency [6] | Potency [7] | Potency [8] | activation [9] -1.7% | outcome [10] | activity change % (negative = inhibition) [11] -6% | Potency [12] | outcome [13] | Potency [14] | max response [15] -3.03% | outcome [16]

COc1ccc(C=O)cc1OC
inactive: Potency [1] > 92 µM | outcome [2] | Potency [3] | Potency [4] | Potency [5] | Potency [6] | Potency [7] | Potency [8] | outcome [10] | activity change % (negative = inhibition) [11] 2.18% and 12.7% | Potency [12] | Potency [14] | max response [15] -2.56% and 1.92% | outcome [16]

Cc1cccc(C#N)c1
inactive: Potency [1] > 92 µM | outcome [2] | Potency [3] | Potency [4] | Potency [5] | Potency [6] | Potency [7] | Potency [8] | activation [17] -2.16% | activation [9] -3.56% | Potency [18] | outcome [19] | outcome [20] | outcome [10] | activity change % (negative = inhibition) [11] 7.42% | outcome [13] | Potency [14] | max response [15] -0.906% | outcome [16]

CCOP(=S)(OCC)SCSC(C)(C)C
inactive: Potency [1] > 92 µM | outcome [2] | Potency [3] | Potency [4] | Potency [5] | Potency [6] | Potency [7] | Potency [8] | outcome [19] | outcome [20] | outcome [10] | activity change % (negative = inhibition) [11] -5% and -15.6% | Potency [12] | outcome [13] | Potency [14] | max response [15] 3.05% and 5.9%

O=NN(c1ccccc1)c1ccccc1
inactive: outcome [2] | Potency [3] | Potency [4] | Potency [5] | Potency [6] | Potency [7] | Potency [8] | activation [17] -0.746% and 1.47% | activation [9] -1.26% and -2.24% | Potency [18] | outcome [10] | activity change % (negative = inhibition) [11] -20.2% and 4.93% | outcome [13] | Potency [14] | max response [15] 2.63% and 4.55% | outcome [16]

NC(=S)Nc1ccccc1
inactive: Potency [1] > 92 µM | outcome [2] | Potency [3] | Potency [4] | Potency [5] | Potency [6] | Potency [7] | Potency [8] | activation [17] -3.05% and -3.49% | activation [9] 11.7% | Potency [18] | outcome [19] | outcome [20] | outcome [10] | activity change % (negative = inhibition) [11] -7.36% and -1.01% and 3.6% | Potency [12] | outcome [13] | Potency [14]
